# This is one part of a sample in which hits are shown more often than they occur.
# Ins promoter up = MIN6 insulin promoter up-regulation; 0.3% of 190,000 active; MIN6 insulin promoter-GFP reporter, high-content imaging; active compounds read high; AID 1625; z-score at 5 µM;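 active means z-score above 3 at 5 µM with at least 500 cells counted in the well; inconclusive means wells under 500 cells, flagged as cytotoxic or low count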
# HSV augment = HSV replication enhancement | 0.005% of 220,000 active | maximum fold increase | HSV replication augmentation in cells, fold increase | AID 1956; in the data active means maximum fold increase above about 1.5; inconclusive means no clear call, values can overlap the other calls; tested in PC3 cells
# Tb hexokinase = T. brucei hexokinase 1 inhibition; recombinant TbHK1, G6PDH-coupled NADH A340; inhibition, % at 10 µM; 0.11% of 220,000 active; AID 1430;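 active means inhibition of 50% or more in the single-dose primary screen; inactive means inhibition below 50%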
# Insulin prom inh = TRM-6 insulin promoter activity inhibition; TRM-6 cells (human fetal islet line), insulin promoter-eGFP reporter, imaging; reporter expression induced with tamoxifen; inhibition, % at 2 µM; 0.9% of 130,000 active; AID 1273;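 active means inhibition above the mean plus 3 SD, with well images judged a real hit on visual review, cut at about 60% in these data, passing the limit was not always enough; inconclusive means inhibition over the cutoff but images rejected on review; inactive means inhibition not above the cutoff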
# ROMK mod = human ROMK K+ channel modulation, primary screen | 2% of 130,000 active | P48048 | B-score at 10 µM | Tet-inducible ROMK, thallium flux fluorescence; actives lie on both sides;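 active means signal ratio slope over the read window, or its plate-corrected B-score, at least 3 SD from the plate mean, either direction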;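 further: B-score of the F/F0 ratio slope over 7 to 12 s after thallium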
# Target sequence (P48048 whole entry, looked up): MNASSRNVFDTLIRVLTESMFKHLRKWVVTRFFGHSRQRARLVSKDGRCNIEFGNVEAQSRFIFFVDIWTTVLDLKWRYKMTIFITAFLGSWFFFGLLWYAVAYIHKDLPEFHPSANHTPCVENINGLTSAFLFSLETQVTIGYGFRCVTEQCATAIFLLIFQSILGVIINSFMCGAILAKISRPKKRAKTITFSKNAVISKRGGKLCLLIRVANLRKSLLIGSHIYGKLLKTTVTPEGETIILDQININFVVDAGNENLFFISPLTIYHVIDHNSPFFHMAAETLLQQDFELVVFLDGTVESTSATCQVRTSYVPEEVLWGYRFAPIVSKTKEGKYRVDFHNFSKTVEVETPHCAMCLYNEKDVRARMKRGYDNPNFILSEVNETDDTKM
# Starred values were filed as active, the others as inactive; i = inactive; ? = inconclusive; . = no result shown.
SMILES,Ins promoter up,HSV augment,Tb hexokinase,Insulin prom inh,ROMK mod
Clc1cccc(/C=N/Nc2ncnc3ccccc23)c1,-0.46,i,-20.0,.,.
O=c1oc(-c2cccs2)nc2sc3c(c12)CCCC3,0.56,i,-14.4,67.7*,-0.526
CC1CCN(c2c([N+](=O)[O-])c(=O)oc3ccccc23)CC1,0.19,i,-17.6,13.8,.
Oc1ccc(Nc2nc(N3CCCC3)c3ccccc3n2)cc1,?,i,-3.7,.,-4.83*
CC(C)n1c(=S)[nH]c2scc(-c3cccs3)c2c1=O,-0.15,i,23.6,.,.
O=C(Nc1ccccc1C(=O)N1CCCCC1)NC1CCCCC1,0.61,i,-7.1,.,0.24
O=c1oc2ccccc2nc1/C=C(\O)c1ccccc1,-0.11,i,-24.8,.,0.376
CC(=O)c1c(C)[nH]c(C(=O)NC2CCCCC2)c1C,-0.78,.,-6.9,.,0.274
CCC(C)(C)C(=O)Nc1ccc(OC)cc1[N+](=O)[O-],0.13,i,-1.0,100.0*,.
O=C(O)Cc1ccc2oc(-c3cccnc3)nc2c1,-0.48,i,-2.2,0.0,-0.472
COc1ccc(C(=O)Nc2ccc(NS(=O)(=O)c3ccccc3)cc2)cc1OC,1.35,i,-6.5,.,.
Cc1ccc(Cl)cc1N1CCN(C(=O)CN(c2ccccc2)S(=O)(=O)N(C)C)CC1,.,i,12.3,.,-2.32
O=C(NCc1cccnc1)C(=O)NCC1OCCCN1S(=O)(=O)c1ccccc1 (stereo not given),-0.04,i,-1.6,.,-0.544
CCN(CC)S(=O)(=O)c1ccc(O)c(NS(=O)(=O)c2ccccc2F)c1,.,i,2.1,.,0.485
Cc1ccc2nc(-c3sc4nc(C)cc(C)c4c3N)[nH]c2c1,.,i,-3.6,43.8,0.275
O=C(Nc1nnc(C2CC2)s1)c1ccc(Cl)c(S(=O)(=O)N2CCc3ccccc3C2)c1,0.25,i,-9.9,60.0*,-0.374
O=c1c2cc(Br)ccc2nc(-c2ccc([N+](=O)[O-])cc2)n1O,-0.79,i,-10.2,-13.3,1.11
O=C(NCc1ccc2c(c1)OCO2)c1ccc2c(c1)OCO2,1.63,i,-2.7,.,.
CCOC(=O)c1c(C)[nH]c(C(=O)N/N=C\c2ccccc2Cl)c1C,-0.12,i,-0.5,.,.
O=C(/C=C/c1cccc(F)c1)c1ccc(N2CCOCC2)cc1,0.09,i,-27.2,.,.
COc1ccc(S(=O)(=O)C(C#N)c2nc3ccccc3nc2N2CCCC(C)C2)cc1 (stereo not given),-0.7,1.6*,-4.4,5.4,.
CCNC(=O)COC(=O)c1ccc(NS(=O)(=O)c2ccc3c(c2)OCCO3)cc1,0.19,i,3.2,42.9,-0.243
COc1ccc(OC)c(-n2c(SCC(=O)N3CCc4ccccc43)nc3c(c2=O)SCC3)c1,-0.05,i,-11.0,70.0*,.
COc1ccc(-c2[nH]ncc2/C=C(\C#N)C(=O)NC2CC2)cc1,0.93,i,-39.4,73.0*,0.6
COc1ccc(C2C(C(=O)NCc3ccccn3)CCC(=O)N2c2cc(OC)c(OC)c(OC)c2)cc1 (stereo not given),-0.7,i,-0.2,.,0.781
SMILES,Ins promoter up,HSV augment,Tb hexokinase,Insulin prom inh,ROMK mod
O=C(CCCN1C(=O)/C(=C/c2cccc(Br)c2)SC1=S)Nc1ccccn1,0.14,i,-10.5,.,.
Cc1ccc(-c2cc(-c3ccco3)c3c(N)c(C(=O)NN)oc3n2)cc1,3.03*,?,-27.4,.,.
N#C/C(=C\c1cn[nH]c1-c1ccc(Cl)cc1)C(=O)NC1CC1,-0.92,i,0.2,79.3*,.
N=c1sccn1CC(=O)NC(c1ccccc1)c1ccccc1,-0.64,i,2.7,.,0.0358
Cc1nnc(N/N=C\c2ccc(-c3ccccc3[N+](=O)[O-])o2)n1N,0.11,i,11.7,28.6,-0.274
CCOCCCn1c(=S)[nH]c2ncccc2c1=O,0.28,.,-7.3,100.0*,.
O=C(NCc1ccc2c(c1)OCO2)C1(S(=O)(=O)c2ccccc2)CC1,.,i,-3.4,93.3*,.
COC(=O)CS(=O)(=O)c1cccc2cccnc12,0.08,i,-3.7,-48.6,-1.23
COc1cc(S(=O)(=O)N2CCOCC2)ccc1NC(=O)COC(=O)C12CC3CC(CC(C3)C1)C2,3.88*,i,-3.9,58.3,.
COc1ccc(-n2c(Cc3cccn3C)nnc2SCC(=O)Nc2cccc(C)c2C)cc1,3.05*,i,-13.7,.,.
CCOc1ccc2nc(-c3ccccc3)[nH]c2c1,0,i,-12.3,85.7*,2.49
COc1cccc(-c2nnc(NC(=O)c3ccc(Cl)s3)o2)c1,0.28,.,-4.7,-148.8,1.94*
Cc1cccc(OCc2nnc(SCC(=O)Nc3ncc(C)s3)o2)c1,0.43,i,-2.9,.,0.814
Cn1cc(-c2nc3ccccc3[nH]2)c2ccccc21,0.8,i,-18.8,100.0*,-0.0113
CN(C)S(=O)(=O)c1cccc(C(=O)N=C2N=C3C=CC(Cl)=CN3Cc3ccccc32)c1,0.41,i,-16.1,.,.
CCOc1nc(NC(=O)NS(=O)(=O)c2ccccc2F)nc(-c2ccccc2)n1,0.85,i,4.1,90.9*,-0.845
CCCCCCn1c(CN2CCN(CCO)CC2)nc2c1c(=O)n(C)c(=O)n2C,1.28,i,-3.6,100.0*,.
N=c1n(CCO)c2ccccc2n1Cc1ccccc1Cl,-0.78,i,8.0,0.0,.
CS(=O)(=O)N1CCN(c2ncccn2)CC1,.,i,-2.7,83.3*,.
Cc1cc(NC(=O)CCC(=O)N(CC(=O)NC2CCCC2)Cc2cccs2)no1,0.59,i,-4.1,-106.2,0.145
O=C(NCC1COc2ccccc2O1)C1CCCN(S(=O)(=O)c2cccc3nsnc23)C1 (stereo not given),-0.15,i,-8.9,38.5,-2.46*
O=C1/C(=C/c2cccnc2)CCC/C1=C\c1cccnc1,-0.75,i,-31.3,-106.9,-4.58*
COc1c(Cl)cc(Cl)cc1/C=C/C(=O)c1ccc(NC(=O)c2cccs2)cc1,-3.46,i,-14.8,65.5,.
Cc1ccc(CNC(=O)CSc2c3c(nc4ccc(Cl)cc24)CCCC3)o1,0.36,i,-7.0,.,-2.53*
O=C(NCc1ccc(C(=O)O)cc1)OCc1ccccc1,-0.88,i,0.4,.,.
SMILES,Ins promoter up,HSV augment,Tb hexokinase,Insulin prom inh,ROMK mod
CC1CCC(n2c(=S)[nH]c3ccccc3c2=O)CC1 (stereo not given),0.49,i,-7.0,80.0*,.
Cc1ccc(-n2c(=O)c3c4c(sc3n3c(=S)[nH]nc23)CCC4)cc1,-0.52,i,4.0,.,.
Cc1ccc(CN2CCN(c3ccccn3)CC2)s1,-0.23,i,-0.1,72.2*,0.103
O=c1c2cc(Br)ccc2nc(-c2cccc(C(F)(F)F)c2)n1O,-0.47,i,-4.3,.,3.69*
O=C1CSC(c2ccc(Cl)cc2)N1Nc1nc(N2CCOCC2)nc(N2CCOCC2)n1 (stereo not given),-1.89,i,-10.0,.,0.142
CC(=O)NC(c1ccc(Cl)cc1)c1c(O)ccc2ccc(O)cc12 (stereo not given),10.6*,i,6.2,.,-1.54

# High-throughput results as filed in PubChem.
